Data published in PubChem BioAssay AID1456 (Vanderbilt High Throughput Screening Facility, 2008).
Screen size: about 190,000 compounds; about 4,100 (2.2%) were called active. For the sample, actives were picked, then their nearest neighbours and some compounds at random. A number with no mark means an inactive call.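 The calls were made as follows: active = thallium flux slope and its plate-corrected score both differing from the plate sample mean at a set confidence after two filtering rounds, in either direction; inactive = the rest.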

target: Solute carrier family 12 member 5 (Homo sapiens) (UniProt Q9H2X9); assay: modulation of human KCC2 ion transport – cell-based, HEK293 KCC2, FluoZin-2 fluorescence, MLSMR, primary screen (AID 1456); conditions: KCC2 cells, thallium flux FluoZin-2 fluorescence; at 10 µM;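 also: slope of fluorescence scaled to starting intensity during 10 to 20 s after thallium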
Sequence (Q9H2X9 whole entry, looked up): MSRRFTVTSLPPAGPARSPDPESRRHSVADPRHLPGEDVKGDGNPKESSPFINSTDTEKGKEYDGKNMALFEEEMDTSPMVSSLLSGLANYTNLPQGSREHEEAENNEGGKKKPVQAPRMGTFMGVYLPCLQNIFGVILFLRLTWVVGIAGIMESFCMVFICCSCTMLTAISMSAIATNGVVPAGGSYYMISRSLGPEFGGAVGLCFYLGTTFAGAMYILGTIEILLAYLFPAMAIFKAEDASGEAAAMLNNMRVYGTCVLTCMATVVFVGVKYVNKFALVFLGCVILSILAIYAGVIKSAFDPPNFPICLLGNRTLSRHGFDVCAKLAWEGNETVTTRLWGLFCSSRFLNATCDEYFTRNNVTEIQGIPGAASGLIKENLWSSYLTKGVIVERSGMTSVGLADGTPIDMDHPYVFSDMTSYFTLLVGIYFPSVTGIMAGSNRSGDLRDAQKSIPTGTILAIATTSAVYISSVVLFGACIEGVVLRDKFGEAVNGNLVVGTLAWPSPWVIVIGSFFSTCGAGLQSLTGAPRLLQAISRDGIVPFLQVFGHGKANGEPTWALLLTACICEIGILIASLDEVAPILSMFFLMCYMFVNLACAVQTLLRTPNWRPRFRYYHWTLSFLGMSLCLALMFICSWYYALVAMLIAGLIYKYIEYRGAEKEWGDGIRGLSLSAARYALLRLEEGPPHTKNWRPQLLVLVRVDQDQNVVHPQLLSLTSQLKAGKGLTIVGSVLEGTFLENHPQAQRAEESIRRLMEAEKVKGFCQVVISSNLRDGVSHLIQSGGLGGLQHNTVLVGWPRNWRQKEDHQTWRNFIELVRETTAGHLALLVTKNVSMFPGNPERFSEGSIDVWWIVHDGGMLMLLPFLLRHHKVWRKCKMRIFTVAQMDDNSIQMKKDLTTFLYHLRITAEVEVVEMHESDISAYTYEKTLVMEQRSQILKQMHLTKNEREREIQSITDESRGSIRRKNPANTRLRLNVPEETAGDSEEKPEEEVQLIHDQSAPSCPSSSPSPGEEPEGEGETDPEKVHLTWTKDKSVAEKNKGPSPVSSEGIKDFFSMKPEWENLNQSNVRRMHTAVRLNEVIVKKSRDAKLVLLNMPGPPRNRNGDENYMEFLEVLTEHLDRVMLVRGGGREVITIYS

| Structure (SMILES) | B-score of Tl+ flux slope (higher = more flux/activation; lower = inhibition) |
| --- | --- |
| CC(=O)c1sc(NC(=O)c2cccc3ccccc23)nc1C | 3.04 |
| CSC1=N/C(=C\c2ccc3c(c2)OCO3)C(=O)S1 | -0.302 |
| COc1cc2c(cc1/C=C1/NC(=O)N(c3ccccc3)C1=O)OCO2 | 0.747 |
| COc1ccc(C2CC(c3ccc(Cl)cc3Cl)Nc3nc(N)nn32)cc1OC (centres undefined) | 1.07 |
| Cn1c(C(=O)NCCCN2CCN(c3cccc(Cl)c3)CC2)cc2c(=O)n(C)c3ccccc3c21 | 0.0429 |
| S=c1ccc2ccccc2[nH]1 | 29.1 (active) |
| COc1ccc(C(=O)N/N=C2\CCS(=O)(=O)c3ccc(F)cc32)cc1OC | 0.15 |
| O=C(Nc1ccc(S(=O)(=O)Nc2nccs2)cc1)c1cc(-c2ccncc2)nc2ccccc12 | -0.477 |
| COc1ccc(CN2CCNC(=O)C2CC(=O)N(C)Cc2ccccn2)cc1OC (centres undefined) | -0.00917 |
| Cc1cccc(OCCC(=O)Nc2cc(S(=O)(=O)N3CCCCC3)ccc2N2CCOCC2)c1 | 0.115 |
| CN(C(=O)CCn1c(=S)oc2ccccc21)C1CCCCC1 | 0.00441 |
| c1ccc(Nc2n[nH]nc2-c2ccccc2)cc1 | -0.551 |
| CCN(CC)CCCSc1nc2ccccc2s1 | -0.568 |
| CCOc1cccc(C(=O)Nc2nnc(-c3cccs3)s2)c1 | -0.21 |
| Cc1nc(=O)c(-c2ccccc2)c(C)n1-c1ccc(Br)cc1 | -0.435 |
| COc1ccc2cc(CCl)c(Cl)nc2c1 | 0.0416 |
| O=S(=O)(Nc1ccc(OC(F)(F)F)cc1)c1cccc2nonc12 | -0.299 |
| CCCCOc1ccc(CON(C(C)=O)C(C)=O)cc1Cl | 0.181 |
| Cn1nc(C(F)(F)F)cc1C(=O)O | 1.56 |
| COCCNc1nc(-c2ccccc2)nc2c1oc1ccccc12 | 0.0873 |
| COc1cccc(NC(=O)C(Sc2nc3ccccc3c(=O)n2CC(C)C)c2ccccc2)c1 (centres undefined) | 7.69 (active) |
| O=C(CN1CCCC1)N1CCN(c2ccccc2)CC1 | 0.962 |
| Cc1c(NC(=O)CN2C(=O)C(=O)N(Cc3ccccc3)C2=O)c(=O)n(-c2ccccc2)n1C | 0.0462 |
| CCOc1ccc2[nH]c(=O)c(CN(Cc3nnnn3Cc3ccccc3)CC3CCCO3)cc2c1 (centres undefined) | 0.154 |
| Cn1nccc1NC(=O)Nc1ccc(OC(F)(F)F)cc1 | -0.213 |

| Structure (SMILES) | B-score of Tl+ flux slope (higher = more flux/activation; lower = inhibition) |
| --- | --- |
| CC1CCN(Cc2nc(-c3ccc(Cl)cc3)no2)CC1 | -0.00541 |
| COc1ccc(OCC(=O)N2CCN(C(=O)COc3ccccc3)CC2)cc1 | -0.137 |
| CS(=O)(=O)N(CC(=O)N1CCN(c2ccc(F)cc2)CC1)C1CCCCC1 | -3.33 (active) |
| O=[N+]([O-])C(=c1ccc2c(c1)N1C3=C(CCCC3)CC3CCCCC31N=2)[N+](=O)[O-] (centres undefined) | -0.0507 |
| S=c1[nH]nc2c3c4c(sc3ncn12)CCCC4 | 6.7 (active) |
| Nn1c(SCc2ccccc2)nnc1C1CCCCC1 | 0.0386 |
| COc1cc2[nH]c(=S)n(Cc3ccc(F)cc3)c(=O)c2cc1OC | 0.913 |
| O=C(Cn1cnc2ccccc2c1=O)Nc1cccc(S(=O)(=O)N2CCCCC2)c1 | 0.0725 |
| Cc1ccc(OCc2n[nH]c(=S)n2-c2ccc(C)cc2)cc1 | 13.5 (active) |
| COc1ccc(NC(=O)c2ccccc2[N+](=O)[O-])cc1OC | 4.22 (active) |
| COc1ccc(C(=O)NC2(C(F)(F)F)NC(=O)N(CCCc3ccccc3)C2=O)c(OC)c1OC (centres undefined) | -3.82 (active) |
| CC(=O)Nc1nc2ccccc2n1Cc1ccc(C)cc1 | 0.76 |
| O=C(COc1ccccc1[N+](=O)[O-])N/N=C/c1ccc[nH]1 | 1.37 |
| CC(=O)NNC(=O)c1csc(Cc2c(Cl)sc3ccc(Cl)cc23)n1 | 13.6 (active) |
| O=C(CCCn1c(=O)[nH]c2cc(Cl)ccc2c1=O)NCCN1CCN(c2ccccc2)CC1 | -1.09 |
| COc1ccc(CCN2C(=O)N(c3ccc(OC)cc3)C(=O)C2CC(=O)Nc2ccc(OC)cc2)cc1 (centres undefined) | 0.0027 |
| O=C1CCCCC1C(=O)c1ccccc1 (centres undefined) | 0.304 |
| CCOc1ccc(C2NC(=S)NC3=C2CCc2ccccc23)cc1 (centres undefined) | 0.359 |
| CC(NC(=S)Nc1ccccc1)C(c1cccs1)N1CCOCC1 (centres undefined) | 0.588 |
| O=C(NCc1cccnc1)C(=O)Nc1nc(-c2ccccc2)cs1 | -0.384 |
| COc1cc(C(F)(F)F)c(C(=O)N(C)c2ccc(Cl)cc2)cn1 | 0.047 |
| S=C(Nc1ccc(Br)cc1Cl)NC1CCN(Cc2ccccc2)CC1 | -1.46 |
| COc1ccc(-c2csc(NC3OC(=O)c4ccccc43)n2)cc1 (centres undefined) | 0.605 |
| O=C(Nc1nnc(-c2ccc(Cl)cc2)o1)c1ccccc1Br | 35.2 (active) |
| CCc1nc2sc3c(Cl)ncnc3c2c2c1CCCC2 | 1.2 |

| Structure (SMILES) | B-score of Tl+ flux slope (higher = more flux/activation; lower = inhibition) |
| --- | --- |
| c1ccc2c(CSCc3nc4ccccc4[nH]3)cccc2c1 | -2.07 |
| COc1ccc(OCc2n[nH]c(=S)n2N)cc1 | 0.178 |
| O=C(CNC(=O)c1ccco1)OCC(=O)c1ccccc1 | 7.3 (active) |
| C=CCNC(=O)COC(=O)CNC(=O)c1cc(Cl)cc([N+](=O)[O-])c1 | 0.057 |
| Cc1cccc(NC(=O)CSc2nnc(CCNC(=O)OC(C)(C)C)o2)c1C | -0.155 |
| Nc1scc[n+]1Cc1cccc2cccnc12 | -0.326 |
| CCc1ccc(NC(=O)N[C@H](C(=O)O)C(C)CC)cc1 (some centres undefined) | 1.5 |
| O=c1[nH]nc(CSCc2ccccc2Cl)[nH]1 | 1.48 |
| CCOC(=O)c1c(NC(=S)Nc2ccccc2C)sc2c1CCC2 | -0.787 |
| NNC(=O)c1oc2nc(-c3ccccc3)cc(-c3ccco3)c2c1N | 0.0896 |
| COc1ccc(OC)c2sc(NC(=O)C3COc4ccccc4O3)nc12 (centres undefined) | -1.33 |
| O=C(CNCc1ccco1)Nc1cc(S(=O)(=O)N2CCOCC2)ccc1N1CCCC1 | -0.873 |
| CS(=O)(=O)c1sc(C(=O)NC(=S)Nc2ccc(OC(F)(F)F)cc2)c2c1C=CCC2 | 6.79 (active) |
| c1ccc2c(c1)OCC(c1nn3cnnc3s1)O2 (centres undefined) | -0.604 |
| CCn1c(SCC(=O)c2ccc3ccccc3c2)nnc1-c1cccs1 | -5.11 (active) |
| CCOCC(=O)Nc1sc2c(c1C(=O)OCC)CCCC2 | 0.549 |
| C=CCNC(=S)NNC(=O)COc1c(Cl)cc(Cl)cc1Cl | 7.57 (active) |
| Cc1ccccc1-c1nc(C#N)c(NCc2ccco2)o1 | -0.237 |
| N#C/C(=C\N1CCOCC1)S(=O)(=O)c1ccc(Cl)cc1 | -0.211 |
| COc1ccc(Cl)cc1NC(=O)CCN1CCOCC1 | -0.478 |
| FC(F)(F)Oc1ccc(NC(=S)NCc2ccccc2)cc1 | 0.0182 |
| CCOC(=O)CSc1nnc(CNc2nc(-c3ccccc3)cs2)n1C | -1.31 |
| COc1ccc(N=Nc2ccc(O)c(P(=O)(c3ccccc3)c3ccccc3)c2)cc1 | -0.282 |
| O=S(=O)(c1ccc(F)cc1)N1CCN(C(=S)NC2CCCC2)CC1 | -0.0466 |
| COC(=O)c1c(C)oc(C)c1S(=O)(=O)NCc1ccc(Cl)cc1 | -0.208 |

| Structure (SMILES) | B-score of Tl+ flux slope (higher = more flux/activation; lower = inhibition) |
| --- | --- |
| Cc1ccc(/C=N/NC(=O)CN2CCN(Cc3ccccc3)CC2)s1 | 0.187 |
| COc1cc(OC)cc(C(=O)NC(=S)N2CCN(c3ccc(C(F)(F)F)cc3[N+](=O)[O-])CC2)c1 | 6.75 (active) |
| NC(=O)c1c(Nc2nc3c(F)cccc3s2)sc2c1CCCC2 | -0.0899 |
| C/C(=N/NC(=O)c1cc(Cl)ccc1O)C12CC3CC(CC(C3)C1)C2 | 4.51 (active) |
| CN1CCN(c2ncc3c(n2)CC(c2ccccc2F)CC3=O)CC1 (centres undefined) | -1.12 |
| Clc1ccc2nc(-c3ccccc3)nc(C(Cl)Cl)c2c1 | 0.642 |
| COc1ccccc1P(=O)(c1ccccc1)c1ccccc1NC(C)=O (centres undefined) | 0.0591 |
| CCOC(=O)C1CCN(CCC(=O)Nc2cccc(C)c2)CC1 | 0.406 |
| COc1ccc(Cn2c(O)c(/C=C3/C=CC=N3)c(=O)[nH]c2=O)cc1 | -0.723 |
| O=C(CCCN1C(=O)/C(=C\c2ccccc2)SC1=S)Nc1ccccc1O | 0.281 |
| CN(C)S(=O)(=O)c1ccc(C(=O)NCC(C)(C)N2CCOCC2)cc1 | -0.162 |
| CN(C)S(=O)(=O)c1cccc(NC(=S)NCc2ccc3c(c2)OCO3)c1 | -0.00969 |
| N#Cc1ccccc1Sc1ccccc1C(=O)OCC(=O)NC1CCCCC1 | -0.81 |
| Cc1ccc(Cn2c(SCC(=O)N/N=C/c3ccccc3OCC(=O)O)nc3ccccc32)cc1 | 1.95 |
| O=c1[nH]c2ccccc2s1 | 10.2 (active) |
| Cc1cc(F)ccc1NC(=O)C(C)n1c2ccccc2c2nc(=O)cc(C)n21 (centres undefined) | -0.013 |
| CCOC(=O)C1C(c2ccc(Cl)cc2)NC(=S)NC1(O)C(F)(F)F (centres undefined) | 1.75 |
| O=C(NC1CCN(Cc2ccccc2)CC1)c1c(F)cccc1F | -1.12 |
| CCN(CC)C(=O)CS(=O)CC(=O)Nc1cc(OCCOC)c(Cl)cc1Cl (centres undefined) | -0.00564 |
| N#Cc1c(-c2ccc(Cl)cc2)c2c([nH]c1=S)CCCC2 | 13.8 (active) |
| COc1cc(NC(=O)c2ccccc2NS(=O)(=O)c2ccc(Cl)s2)cc(OC)c1 | -5.32 (active) |
| N#Cc1nc(Cc2cccc3ccccc23)oc1NCc1ccc2c(c1)OCO2 | -5.13 (active) |
| Cn1c(CNc2nc(-c3ccccc3)cs2)nnc1SCC(=O)c1ccccc1 | -4.57 (active) |
| NC(=S)N/N=C/c1coc2cc(Cl)ccc2c1=O | 1.23 |
